Laboratory results reported in PubChem BioAssay AID1159580 (chemical genetic matrix, 2015).
About 2,000 (36%) of roughly 5,500 compounds were called active. Roughly 18% stayed inconclusive and do not appear here. Rule as the data show it: active = normalized growth mostly below about 0.91 (no sharp cut-off); inconclusive = no clear call, values can overlap the other calls; inactive = mostly above about 0.92. The list shows a part of the results.

Assay: chemical genetic growth profiling, strain panel (AID 1159580);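 also: tested at 20 µM; growth read once vehicle control cultures reached saturation at 30 °C; 1 = growth at the plate median or of vehicle wells; lower values mean less growth of the strain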
Conditions: S. cerevisiae deletion strains, growth OD

Measured: normalized growth

CC12CCC(O)CC1CCC1C2[C@H](O)CC2(C)C(C3=CC(=O)OC3)CCC12O (stereo partly drawn)
inactive: locus YBR021W, strain FUR4, stronger effect = lower value 1.02 | locus YBR229C, strain ROT2, stronger effect = lower value 1.03 | locus YCL029C, strain bik1, stronger effect = lower value 1.01 | locus YDL035C, strain GPR1, stronger effect = lower value 1.07 | locus YDL074C, strain BRE1, stronger effect = lower value 1.08 | locus YDL101C, strain DUN1, stronger effect = lower value 1.02 | locus YDL185W, strain tfp1, stronger effect = lower value 0.995 | locus YDL192W, strain arf1, stronger effect = lower value 1.01 | locus YDR101C, strain arx1, stronger effect = lower value 1.02 | locus YDR162C, strain NBP2, stronger effect = lower value 1.03 | locus YDR318W, strain mcm21, stronger effect = lower value 0.998 | locus YDR388W, stronger effect = lower value 0.983 | locus YDR502C, strain sam2, stronger effect = lower value 1 | locus YER110C, stronger effect = lower value 0.988 | locus YER155C, strain BEM2, stronger effect = lower value 1.01 | locus YER167W, strain BCK2, stronger effect = lower value 1.04 | locus YGL078C, strain dbp3, stronger effect = lower value 1 | locus YGL086W, strain mad1, stronger effect = lower value 0.992 | locus YGL248W, strain PDE1, stronger effect = lower value 1.02 | locus YGR135W, strain pre9, stronger effect = lower value 0.976 | locus YGR252W, strain gcn5, stronger effect = lower value 0.954 | locus YHR079C, strain IRE1 (second series), stronger effect = lower value 0.992 | locus YHR094C, strain hxt1, stronger effect = lower value 0.984 | locus YHR129C, strain ARP1, stronger effect = lower value 1.02 | locus YHR200W, strain rpn10, stronger effect = lower value 0.999 | locus YIL066C, strain RNR3, stronger effect = lower value 1.04 | locus YIL073C, strain SPO22, stronger effect = lower value 1.06 | locus YIL125W, strain kgd1, stronger effect = lower value 0.996 | locus YIR030C, strain dcg1, stronger effect = lower value 0.986 | locus YJL095W, strain BCK1, stronger effect = lower value 1.03 | locus YJL134W, strain LCB3, stronger effect = lower value 1.01 | locus YJL168C, strain set2, stronger effect = lower value 0.992 | locus YJL187C, strain SWE1 (second series), stronger effect = lower value 1.01 | locus YJR043C, strain POL32, stronger effect = lower value 1.06 | locus YJR075W, strain HOC1, stronger effect = lower value 1.03 | locus YKL009W, strain mrt4, stronger effect = lower value 1.06 | locus YKL068W, stronger effect = lower value 1 | locus YKL085W, strain MDH1 (second series), stronger effect = lower value 1 | locus YKL085W, strain MDH1, stronger effect = lower value 1 | locus YKL190W, strain CNB1, stronger effect = lower value 1.02 | locus YKR001C, strain vps1, stronger effect = lower value 1.01 | locus YLR039C, strain RIC1, stronger effect = lower value 1.1 | locus YLR058C, strain SHM2, stronger effect = lower value 1.03 | locus YLR102C, strain apc9, stronger effect = lower value 0.994 | locus YLR262C, strain YPT6, stronger effect = lower value 1.16 | locus YLR268W, strain sec22, stronger effect = lower value 1.01 | locus YLR371W, strain rom2, stronger effect = lower value 0.991 | locus YLR418C, strain cdc73, stronger effect = lower value 0.957 | locus YML016C, strain PPZ1, stronger effect = lower value 1.02 | locus YML032C, strain rad52, stronger effect = lower value 1 | locus YML124C, strain tub3, stronger effect = lower value 1 | locus YMR078C, strain ctf18, stronger effect = lower value 1 | locus YMR223W, strain ubp8, stronger effect = lower value 0.983 | locus YMR263W, strain SAP30, stronger effect = lower value 1.02 | locus YMR307W, strain GAS1, stronger effect = lower value 1.08 | locus YNL067W, strain RPL9B, stronger effect = lower value 1.01 | locus YNL153C, strain GIM3, stronger effect = lower value 1.03 | locus YNL233W, strain BNI4, stronger effect = lower value 1.03 | locus YNL250W, strain rad50, stronger effect = lower value 0.986 | locus YNL271C, strain bni1, stronger effect = lower value 0.995 | locus YNL298W, strain CLA4, stronger effect = lower value 1.02 | locus YNL307C, strain MCK1, stronger effect = lower value 0.987 | locus YNR052C, strain pop2, stronger effect = lower value 0.991 | locus YOL012C, strain htz1 0.714 | locus YOL147C, strain pex11, stronger effect = lower value 0.991 | locus YOR061W, strain CKA2, stronger effect = lower value 1.06 | locus YOR069W, strain VPS5, stronger effect = lower value 1.01 | locus YOR136W, strain idh2, stronger effect = lower value 1.01 | locus YOR144C, strain elg1, stronger effect = lower value 0.998 | locus YOR184W, strain ser1, stronger effect = lower value 1.05 | locus YOR316C, strain cot1, stronger effect = lower value 0.995 | locus YPL055C, strain LGE1, stronger effect = lower value 1.07 | locus YPL241C, strain CIN2, stronger effect = lower value 1.01 | locus YPR119W, strain clb2, stronger effect = lower value 0.994 | locus YPR141C, strain kar3, stronger effect = lower value 0.982 | locus YPR163C, strain tif3, stronger effect = lower value 0.998 | locus YPR167C, strain met16, stronger effect = lower value 0.993 | strain wtn01, stronger effect = lower value 1.01
